Screens as filed in PubChem BioAssay.
This is a sample that favours compounds with a hit; in the whole collection about 10% have one here.
VP16 counter – VP16 counterscreen qHTS for inhibitors of ROR gamma transcriptional activity; Drosophila S2 Gal4-VP16 UAS-luciferase, luminescence, 20 h; Potency, µM (titrated, usually from 53.6 µM), without a hit: top-dose activity, negative = inhibition, most hits filed as inhibitors; hit rate 3.5% among 310,000; AID 2546, 2010;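 note: Gal4-VP16 expression switched on by copper sulfate through the metallothionein promoter; % is set by controls: 0 for no effect and ±100 for the full control effect; nearly all actives have a fitted effect of over 50% in size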
SW480 rerep – A quantitative high throughput screen for small molecules that induce DNA re-replication in SW480 colon adenocarcinoma cells; SW480 DNA re-replication, Hoechst DNA content imaging, 48 h; Potency, µM (series often up to 46.1 µM), for inactives: at the top dose re-replication activation, most hits filed as activators; hit rate 1.8% among 340,000; note: % of control where 0% means no effect; nearly all actives have a fitted effect of over 55% in size
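Quantitative HTS format with DMSO vehicle controls; 48 hr drug incubation at 37 C, then 40 min Hoechst staining and scanning imager measurement at 405 nm excitation.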
MCF10A rereplic – A quantitative high throughput screen for small molecules that induce DNA re-replication in MCF 10a normal breast cells; Potency, µM (highest dose often 46.1 µM), inactives show at the highest dose activity, positive = re-replication, most hits filed as activators; hit rate 2.9% among 350,000; MCF 10A DNA re-replication, Hoechst nuclear intensity, 48 h; note: % of control where 0% means no effect; nearly all actives have a fitted effect of over 50% in size
RORgamma inh – qHTS for inhibitors of ROR gamma transcriptional activity. Nuclear receptor ROR-gamma (Mus musculus), P51450. Drosophila S2 Gal4-RORgamma UAS-luciferase reporter, 20 h. Potency, µM (top dose mostly 53.6 µM), inactives show at the top dose activity change, negative = inhibition, hits mostly inhibitors. hit rate 5.4% among 310,000. AID 2551, 2010; note: % is set by controls: 0 for no effect and ±100 for the full control effect; nearly all actives have a fitted effect of over 60% in size
Target sequence (P51450 whole entry, looked up, the tested form may be a part): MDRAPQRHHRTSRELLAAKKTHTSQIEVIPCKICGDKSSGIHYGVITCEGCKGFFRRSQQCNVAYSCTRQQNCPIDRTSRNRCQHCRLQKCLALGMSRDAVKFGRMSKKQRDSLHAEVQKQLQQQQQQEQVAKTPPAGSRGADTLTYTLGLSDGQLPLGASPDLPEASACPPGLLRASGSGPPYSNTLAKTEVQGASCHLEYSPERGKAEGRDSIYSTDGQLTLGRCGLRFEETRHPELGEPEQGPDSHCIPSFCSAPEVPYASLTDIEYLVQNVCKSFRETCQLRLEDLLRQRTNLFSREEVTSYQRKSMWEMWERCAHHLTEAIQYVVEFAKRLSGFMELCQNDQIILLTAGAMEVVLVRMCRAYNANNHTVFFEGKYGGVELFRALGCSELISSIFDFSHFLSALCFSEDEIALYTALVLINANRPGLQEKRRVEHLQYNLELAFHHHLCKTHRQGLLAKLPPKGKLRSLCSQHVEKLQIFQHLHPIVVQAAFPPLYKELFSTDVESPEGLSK
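Schneider cells (Drosophila), stable Gal4 DBD–ROR gamma + UAS-luc; 1 hr cmpd preincubation; Cu2+ induction 700 uM final; 20 hr ambient; luminescence.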
ELG1 repair inh – qHTS screen for small molecules that inhibit ELG1-dependent DNA repair in human embryonic kidney (HEK293T) cells expressing luciferase-tagged ELG1; HEK293T ELG1-luciferase reporter, luminescence, 16 h; DNA damage induced by 5-fluorouridine; Potency, µM (doses to about 46.1 µM), for inactives: top-dose activity change, negative = inhibition, usual class: inhibitors; hit rate 2.3% among 330,000; AID 504467, 2011; note: % is set by controls: 0 for no effect and ±100 for the full control effect; nearly all actives have a fitted effect of over 55% in size
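Quantitative HTS, concentration-response format. 2,000 cells/well co-treated with 5-fluorouridine and compound, 16 hr in 5% CO2 at 37 °C; ONE-Glo luminescence read after 30 min.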
Numbers without * were called inactive; ? = inconclusive; · = no result shown; ! = a repeat was not active; [ ] = dose if it differs, or a comment. Calls come from the whole dose curve; as a rule, active = well fitted curve in the direction sought with a large enough effect; inconclusive = small, poorly fitted or top-dose-only effect, or another doubt; inactive = no such curve, though single readings can be large; an effect the other way counts as inactive or inconclusive. Potency is the fitted concentration of half-maximal effect.

SMILES | VP16 counter | SW480 rerep | MCF10A rereplic | RORgamma inh | ELG1 repair inh
COc1ccc(C(C(=O)NCc2ccccc2)N(C(=O)c2snc(C(N)=O)c2N)c2ccccc2OC)cc1 (stereo unspecified) | 3.3% | ? | 1.9% | 6.2% | 18.3µM*
Cc1sc2cc3c(c(C(=O)c4ccccc4)[n+]2c1C)-c1cccc2cccc-3c12 | 11.2µM* | ? | 11.6µM* | ? | 23.1µM*
Cc1nc(N2CCN(c3ccccn3)CC2)c2c(C)c(C(=O)Nc3ccccc3F)sc2n1 | -11.7% | -4.8% | 1.3% | 1.9% | 9.2µM*
CCCCOc1cccc(C2/C(=C(\O)c3ccc4c(c3)OCCO4)C(=O)C(=O)N2CCN2CCOCC2)c1 (stereo unspecified) | -16.0% | -0.1% | -1.1% | 14.0% | 8.1%
Cc1cc2c(N=O)c(NO)ccc2[nH]1 | 3.16µM* | 4.11µM* | ? | 5.01µM* | -14.2%
Cc1ccc(-c2nnc3c(C(F)(F)F)nc4ccccc4n23)cc1 | 4.6% | 16.4µM* | ? | 11.1% | 7.5%
O=C(c1ccccc1)c1ccc(Oc2ccc([N+](=O)[O-])cc2[N+](=O)[O-])cc1 | · | 3.26µM* | 11.6µM* | · | ·
CC(C)c1c(C(=O)N/N=C/c2cccs2)nnn1-c1nonc1N | -88.2% | 27.1% | -3.6% | ? | 2.4%
COC(=O)Cc1cc(=O)n2c(nc3ccccc32)[nH]1 | · | -17.4% | 7.6% | · | ·
Cc1occc(=O)c1O | -15.4% | 4.7% | 4.1% | -7.8% | 3.4%
CC(=O)N1c2ccc(S(=O)(=O)N3CCC(C(=O)NCc4ccc(Cl)cc4)CC3)cc2CC1C (stereo unspecified) | -21.4% | ? | 23.1µM* | ? | 10.3µM*
Cn1nc(NC(=O)C(F)(F)F)c2ncc(-c3ccc(Cl)cc3)nc21 | 2.7% | 1.8% | -9.3% | -1.8% | ?
CC(=O)c1ccc2noc(-c3ccc(F)cc3)c2c1 | 0.9% | -4.6% | -22.5% | -27.5% | -18.0%
COc1ccc(/C=C2/SC(=S)N(CCCC(=O)Nc3ccc(O)cc3)C2=O)cc1OC | -6.7% | ? | 15.6% | 11.3% | ?
CCOC(=O)[C@@H]1[C@H]2COc3cc(OC)ccc3[C@@H]2N2C(=O)N(c3ccc(Cl)cc3)C(=O)[C@@]12C | ? | ? | 5.0% | 8.91µM* | ?
O=C(N/N=C/c1ccco1)/C(=C/c1cccc([N+](=O)[O-])c1)NC(=O)c1ccccc1 | 0.4% | -0.7% | -15.1% | -37.9% | -2.2%
COc1ccc(C2CC(c3c(Cl)cccc3Cl)n3nc(N)nc3N2)cc1 (stereo unspecified) | 1.2% | -0.3% | 1.8% | 12.3% | 1.5%
Cc1cccc(NC(=S)NC(=O)/C=C/c2ccco2)c1 | ? | 2.06µM* | ? | 4.47µM* | ?
COc1ccc(-c2c(C)oc3cc(O)cc(O)c3c2=O)cc1OC | 23.7% | 0.9% | -1.5% | ? | 6.6%
COc1ccccc1C(=O)NCCC(=O)Nc1ncccc1C | 8.91µM* | -1.7% | -0.3% | 5.62µM* | 12.4%
COc1ccc(/C=C/N(CCc2ccc(OC)c(OC)c2)C(=O)C(F)(F)F)cc1 | 0.3%[10 µM] | · | · | 9.0%[10 µM] | ·
CC(C)(C)c1ccc(/C=C2\SC(=O)N(CCNC(=O)c3cccc(S(=O)(=O)N4CCOCC4)c3)C2=O)cc1 | 2µM* | 6.9% | 26.6% | ? | ?
COCCN(CCOC)S(=O)(=O)c1ccc(C(=O)Nc2nc(-c3ccccc3)c(C(=O)c3ccccc3)s2)cc1 | -24.0% | 2.2% | ? | ? | ?
Oc1ccc(C[C@H]2CNC(=S)N2CC2CCCN2C[C@H](Cc2ccc(O)cc2)N2C[C@H](Cc3ccccc3)N(CC3CCCCCC3)C2=S)cc1 (stereo partly specified) | · | 11.0% | ? | · | ·
O=C(NCC(NS(=O)(=O)OCC(Cl)(Cl)Cl)c1ccccc1)C(F)(F)F (stereo unspecified) | -15.0% | -3.8% | -26.7% | 14.1% | -16.7%
SMILES | VP16 counter | SW480 rerep | MCF10A rereplic | RORgamma inh | ELG1 repair inh
COc1cc(CN2CCCC(C(=O)c3ccc4c5c(cccc35)CC4)C2)cc(OC)c1O (stereo unspecified) | ? | ? | 20.6µM* | ? | -12.8%
O=C1N/C(=N\N=C\c2ccccn2)SC1Cc1cccc(SC(F)F)c1 (stereo unspecified) | 3.16µM* | ? | ? | 1.78µM* | -21.8%
COc1cccc(N2CCN(C(=S)NCCc3ccccc3)CC2)c1 | ? | 2.1%[9.22 µM] | 21.9% | 25.1µM* | -21.4%
Cc1cccc(N2CC(O)(c3cccs3)[N+]3=C2CCCC3)c1C (stereo unspecified) | 35.5µM* | ? | -6.5% | 8.5% | -20.3%
CCOC(=O)c1ccc(NC(=O)c2nc(SC)ncc2Cl)cc1 | -3.6% | -10.0% | 0.0% | 18.9% | 5.6%
COc1ccc(CCNC(=O)c2ccc(OC)c(OC)c2)cc1OC | 16.1% | 2.1% | 0.5% | -7.5% | 13.9%
CC(Sc1nnc(CC(=O)Nc2ccccc2F)n1C)C(=O)Nc1nccs1 (stereo unspecified) | 2.1% | -56.1% | ? | 6.8% | -0.6%
Cc1ccc(-c2nc(Nc3ccc(N4CCOCC4)cc3)c3ccccc3n2)cc1 | 23.7% | -14.0% | ? | 33.1% | 23.1µM*
O=C(c1cccc([N+](=O)[O-])c1)N1CCc2ccccc21 | -11.3% | -0.4% | -7.5% | -43.6% | 1.1%
COc1ccc(C(CNC(=O)CCNS(=O)(=O)c2ccc(Br)cc2)N2CCCC2)cc1 (stereo unspecified) | · | -9.9% | -0.4% | · | ?
CCn1c2ccccc2c(=O)c2ccccc21 | 17.9% | 23.1µM* | 23.1µM* | -24.9% | -10.1%
Cc1cc(-c2nnc3n2N=C(c2ccc(F)cc2)CS3)n[nH]1 | 18.4% | 9.1% | ? | 2.4% | ?
O=C(c1cc(-c2ccc(Cl)cc2)on1)N1CCOCC1 | ? | -5.0% | 8.2% | 10µM* | ?
COc1cc(-c2noc(C)c2C#Cc2ccccn2)cc(OC)c1OC | 0.2% | 3.66µM* | ? | -28.0% | ?
Cc1cccc(C)c1NC(=S)N1CC(C)OC(C)C1 (stereo unspecified) | -3.3% | -8.3% | -0.1% | -9.7% | -11.9%
COc1ccc(CCNC(=O)c2ccc(-c3ccc([N+](=O)[O-])cc3Cl)o2)cc1OC | ? | 1.8% | ? | 22.7% | 18.4µM*
CCOC(=O)[C@@H]1[C@H]2COc3cc(OC)ccc3[C@@H]2N2C(=O)N(c3cccc(F)c3)C(=O)[C@@]12C | 0.3% | 4.3% | ? | 10µM* | 0.9%
CCOC(=O)c1c(C)[nH]c(N=Nc2ccc(C)cc2C)c1C | -5.1% | 0.1% | ? | -40.2% | ?
O=C1NCN(c2ccccc2)C12CCN(CCCC(c1ccc(F)cc1)c1ccc(F)cc1)CC2 | 17.8µM*! | ? | 26.6µM*! | 12.6µM*! | -7.6%
COc1ccccc1/C=C1\SC(=S)N(CCC(=O)Nc2cccc(O)c2)C1=O | · | -23.5% | 10.3µM* | · | ?
C[C@H]1CC[C@H]2C(=O)N3[C@H](c4ccc(Br)cc4)[C@@H](C)CC[C@H]3C(=O)N2[C@@H]1c1ccc(Br)cc1 | -9.8%[10 µM] | · | · | 3.4%[10 µM] | ·
COc1ccc(C(=O)C2CCCN(C(=O)COc3ccc(C(C)=O)cc3)C2)cc1F (stereo unspecified) | 6.4% | -1.1% | 3.8% | 15.3% | 14.6µM*
Cc1ccc(Cl)cc1NC(=S)N(CCN(C)C)C(C)c1ccccn1 (stereo unspecified) | -0.3% | -2.3% | -6.7% | 10µM* | -25.2%
COCc1ccc(C(=O)N(C)C2CCCN(Cc3ccccc3F)C2)o1 (stereo unspecified) | -1.6% | -0.8% | 14.5% | 0.4% | -27.5%
CCOC(=O)c1ccc(CNC(=O)CSc2nnc(-c3ccncc3)o2)cc1 | ? | 8.1% | 10.6% | 6.6% | 0.2%
